{
  "source": "PubChem BioAssay (Tox21)",
  "key": {"[1]": {"biological_target": "Nuclear receptor subfamily 1 group I member 2 (Rattus norvegicus) (UniProt Q9R1A7)", "sequence (Q9R1A7 whole entry, looked up)": "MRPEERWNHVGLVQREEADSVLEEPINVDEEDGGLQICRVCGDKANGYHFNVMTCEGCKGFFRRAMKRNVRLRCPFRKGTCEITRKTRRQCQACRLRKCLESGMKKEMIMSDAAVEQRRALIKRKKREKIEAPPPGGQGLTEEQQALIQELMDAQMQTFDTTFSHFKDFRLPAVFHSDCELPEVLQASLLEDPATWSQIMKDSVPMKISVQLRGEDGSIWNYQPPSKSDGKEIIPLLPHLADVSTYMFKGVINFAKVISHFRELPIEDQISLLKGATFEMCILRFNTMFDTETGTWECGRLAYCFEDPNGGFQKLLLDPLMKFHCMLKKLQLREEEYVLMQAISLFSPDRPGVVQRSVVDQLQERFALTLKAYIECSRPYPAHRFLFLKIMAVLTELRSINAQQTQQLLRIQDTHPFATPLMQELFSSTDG", "experiment": "Rat pregnane X receptor (rPXR) activation by small molecules, qHTS assay (AID 1346983); note: % is set by controls: 0 for no effect and ±100 for the full control effect; nearly all actives have a fitted effect of over 20% in size", "conditions": "rPXR luciferase reporter cells, One-Glo luminescence, 24 h; max activation: stronger effect = higher value", "outline": "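Luminescent readout (One-Glo luciferase, 30 min room temperature) followed 24 hr compound treatment at 37 C of rPXR cells plated 2,000 per well and preincubated 5hr; qHTS format with compounds delivered in DMSO.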"}, "[2]": {"biological_target": "Nuclear receptor subfamily 1 group I member 2 (Homo sapiens) (UniProt O75469)", "experiment": "Human pregnane X receptor (PXR) activation by small molecules, qHTS assay (AID 1346985); note: nearly all actives have a fitted effect of over 40% in size; note: potency is the fitted concentration of half-maximal effect; for activation: % is set by controls: 0 for no effect and ±100 for the full control effect", "outline": "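DPX-2 cells (HepG2 co-transfected with a PXR response element and a CYP3A4-promoter luciferase construct) were seeded at 2,000 per well, rested 5 hr at 37C, then exposed to DMSO-dissolved compounds for 24 hr. Activation was read as luciferase luminescence.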"}},
  "note": "Values joined by “and” are separate entries in the source; they are usually repeats but may differ in a detail not shown here. Equal entries are not always repeated. Inconclusive results are not listed. The source holds several records for some structures; these can differ, active in one and inactive in another. Active and inactive are the calls of the source. Calls come from the whole dose curve; as a rule, active = well fitted curve in the direction sought with a large enough effect in the repeat runs; inconclusive = weak or mixed curves; inactive = no such curve, though single readings can be large; an effect the other way counts as inactive or inconclusive. Positions of bridges follow the written chain, without caps; N, C: chain ends. Non-standard residues stand in square brackets, D forms with d. Residues, ends and D or L forms follow the SMILES beside them. *: point of attachment. Dab(CH2SO3H) = N[C@@H](CCNCS(=O)(=O)O)C(=O)O; X3 = CC[C@@H](C)CCCCC(=O)*; Dab = NCC[C@H](N)C(=O)O",
  "data": [
    {"smiles": "CC[C@H]1OC(=O)[C@H](C)C(=O)[C@H](C)[C@@H](O[C@@H]2O[C@H](C)C[C@H](N(C)C)[C@H]2O)[C@](C)(OC)C[C@@H](C)C(=O)[C@H](C)[C@H]2N(CCCCn3cnc(-c4cccnc4)c3)C(=O)O[C@]12C", "values": [
      {"measurement": "max activation", "setting": "[1]", "value": "2.76% (inactive)"},
      {"measurement": "Potency", "setting": "[2]", "value": "inactive and 794 nM (active)"}
    ]},
    {"smiles": "CC[C@@H](C)CCCCC(=O)N[C@@H](CCNCS(=O)(=O)O)C(=O)N[C@H](C(=O)N[C@@H](CCNCS(=O)(=O)O)C(=O)N[C@H]1CCNC(=O)[C@H]([C@@H](C)O)NC(=O)[C@H](CCNCS(=O)(=O)O)NC(=O)[C@H](CCNCS(=O)(=O)O)NC(=O)[C@H](CC(C)C)NC(=O)[C@@H](CC(C)C)NC(=O)[C@H](CCNCS(=O)(=O)O)NC1=O)[C@@H](C)O", "note": "(X3-[Dab(CH2SO3H)]T[Dab(CH2SO3H)][Dab][Dab(CH2SO3H)][dL]L[Dab(CH2SO3H)][Dab(CH2SO3H)]T; lactam 4-C)", "values": [
      {"measurement": "max activation", "setting": "[1]", "value": "-6.38% (inactive)"},
      {"measurement": "Potency", "setting": "[2]", "value": "inactive"}
    ]},
    {"smiles": "CC/C=C\\C/C=C\\C/C=C\\C/C=C\\C/C=C\\CCCC(=O)O", "values": [
      {"measurement": "max activation", "setting": "[1]", "value": "-0.855% (inactive)"},
      {"measurement": "Potency", "setting": "[2]", "value": "inactive"}
    ]},
    {"smiles": "CNC(=O)C[C@@H](N)C(=O)N[C@@H](C(=O)N[C@@H]1C(=O)N2[C@@H]1SC(C)(C)[C@@H]2C(=O)O)c1ccc(O)cc1", "values": [
      {"measurement": "max activation", "setting": "[1]", "value": "-2.18% (inactive)"},
      {"measurement": "Potency", "setting": "[2]", "value": "inactive"}
    ]}
  ]
}
